Shiga toxin inh = inhibitors of Shiga toxin in Vero cells; 290,000 compounds, 9.2% hits; inhibition, % at 38.7 µM; AID 2315; Vero cells, Shiga toxin protein synthesis inhibition reporter; in the data active means inhibition mostly above about 28%, no sharp cut-off; inactive means mostly below about 43%; further: 0% is about no effect
CHX counter = affects cycloheximide protein synthesis inhibition readout, counter-screen | 300,000 compounds, 12% hits | max response, % | cell reporter, cycloheximide protein synthesis inhibition counterscreen; in the data active means max response mostly above about 13%, no sharp cut-off; inactive means mostly below about 14%; further: read at 38.3 µM for the half of the compounds with a filed dose; 0% is about no effect
AMA1 RON2 block = inhibitors of Plasmodium falciparum AMA1-RON2 interaction; AlphaScreen AMA1-biotinylated RON2 peptide binding; Potency, µM (doses to about 58.2 µM), for inactives: at the highest dose activity change, negative = inhibition, actives largely listed as inhibitors; 360,000 compounds, 0.2% hits; AID 720542;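 further: potency means the concentration at half of the fitted maximal effect; 0% = vehicle wells and -100% = peptide control; nearly all actives have a fitted effect of over 45% in size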
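AMA1 (3D7) with his tag at 25 nM final met compounds first, then biotinylated RON2 peptide at 25 nM; detection used donor plus acceptor beads, 10 µg/mL apiece, read by AlphaScreen after 30 min at room temperature.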
SARS PLpro yeast = SARS-CoV PLP inhibition in yeast. S. cerevisiae expressing SARS-CoV PLpro, growth rescue. Potency, µM (titrated, usually from 32.9 µM), for the others: at the top dose activity, positive = growth rescue, most hits filed as activators. 330,000 compounds, 0.19% hits. AID 485353; calls by dose curve; further: potency means the concentration at half of the fitted maximal effect; 0% is about no effect; nearly all actives have a fitted effect of over 55% in size
AmpC no deterg = AmpC beta-lactamase inhibition without detergent; Potency, µM (doses to about 57.1 µM), without a hit: top-dose activity change, negative = inhibition, hits mostly inhibitors; AID 485341; AmpC nitrocefin hydrolysis, absorbance 480 nm, 0.0001% Triton; 330,000 compounds, 0.52% hits; P00811;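 further: potency means the concentration at half of the fitted maximal effect; plate controls were no compound for no effect and no enzyme for full effect; nearly all actives have a fitted effect of over 20% in size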
Target sequence (P00811 whole entry, looked up): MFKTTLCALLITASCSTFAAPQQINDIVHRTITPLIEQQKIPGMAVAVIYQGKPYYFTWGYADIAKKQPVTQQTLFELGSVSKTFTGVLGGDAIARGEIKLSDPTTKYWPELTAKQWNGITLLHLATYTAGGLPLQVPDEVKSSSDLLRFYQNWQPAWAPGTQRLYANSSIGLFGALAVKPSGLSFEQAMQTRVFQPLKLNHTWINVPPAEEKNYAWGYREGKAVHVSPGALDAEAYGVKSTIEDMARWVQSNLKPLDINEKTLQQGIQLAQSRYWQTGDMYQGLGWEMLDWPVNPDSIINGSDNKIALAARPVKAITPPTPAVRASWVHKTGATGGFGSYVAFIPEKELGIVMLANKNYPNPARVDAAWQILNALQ
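AmpC (5.3 nM in the dispensed reagent) in 20 mM phosphate pH 7.0 with 0.01% (detergent screen) or 0.0001% Triton X-100 was preincubated with compounds for 15 min at room temperature. Nitrocefin was then added from an 800 uM solution, and hydrolysis was followed at 480 nm.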
AmpC inh detg = blocks E. coli AmpC beta-lactamase in detergent assay. AID 485294. AmpC hydrolysis of nitrocefin, absorbance 480 nm, 0.01% Triton. 370,000 compounds, 0.041% hits. P00811. Potency, µM (doses to about 114 µM), without a hit: top-dose activity change, negative = inhibition, actives largely listed as inhibitors;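 further: potency means the concentration at half of the fitted maximal effect; 0% = no-compound wells and -100% = no-enzyme wells; nearly all actives have a fitted effect of over 25% in size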
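20 mM phosphate pH 7.0 + 0.01% (detergent screen) or 0.0001% Triton X-100; 5.3 nM AmpC reagent; cpd preinc 15 min RT; nitrocefin (800 uM stock) to start; A480 q20 s × 4 min; Activity was normalised to no-enzyme and no-compound control wells.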
An asterisk follows results filed as active; ? = inconclusive; . = no result shown; + = active, no number; [ ] = another dose, or the depositor's remark. Only a selection was taken, and hits are over-represented in it overall. Unless noted, the call rests on the fitted dose curve; in most records, active means well fitted curve in the direction sought with a large enough effect; inconclusive means small, poorly fitted or top-dose-only effect, or another doubt; inactive means no such curve, though single readings can be large; an effect the other way counts as inactive or inconclusive.

SMILES	Shiga toxin inh	CHX counter	AMA1 RON2 block	SARS PLpro yeast	AmpC no deterg	AmpC inh detg
COc1ccc(-c2cc(=O)oc3cc(OCC(=O)Nc4ccccn4)ccc23)cc1	26*	26*	-1%	2%	-24%	4%
COc1cccc(Cn2cnc3c(N)c(C)c(C)cc32)c1	-6	10	-7%	2%	11%	-13%
CCOC(=O)C1(C)C=C(Nc2ccc(C)cc2)C(=O)N1c1ccccc1 (centres undefined)	.	.	.	.	.	12%
O=S1(=O)CC=C(CSC(=S)NC2CCS(=O)(=O)C2)C1 (centres undefined)	-7	-8	14%	1%	-4%	1%
Cc1cccc(NC(=S)NNC(=O)c2nn(C)cc2Cl)c1	34	25*	95%	-3%	-31%	?
Nc1c(C(=O)c2ccco2)oc2ccccc12	24*	21*	.	-1%	-26%	1%
O=C(Nc1cccc2c1CCCC2)c1ccccc1Cl	-2	2	-4%	15%	-17%	4%
Cc1ccc(-c2csc(NC(=O)/C=C/c3ccco3)c2C(=O)O)cc1	86*	36*	-12%	1%	-56%	-1%
CC(C)(C)c1cc(NC(=O)c2cccc([N+](=O)[O-])c2)no1	92*	59*	1%	-1%	-19%	7%
COc1ccc(C[C@H]2NC[C@H](O)[C@H]2OC(C)=O)cc1	.	.	4%	.	.	.
COC(=O)c1cccc(NC(=O)Cc2nc(-c3ccccc3)sc2-c2ccc(C)cc2)c1	-2	-5	0%	7%	-54%	-8%
COc1ccccc1NC(=O)Nc1ccc(CC#N)cc1	43*	25*	-1%	-2%	-25%	0%
COc1ccc(/C=C2/SC(=O)N(CCC(=O)Nc3ccc(C)cc3)C2=O)cc1OC	33	0	.	5%	-2%	-7%
COc1ccc(NC(=S)Nc2ccccc2C(F)(F)F)cc1	9	11	3%	8%	-9%[2.29 µM]	-5%
c1ccc2c(c1)SCc1c-2[nH]c2ccccc12	47*	15*	.	.	.	.
CC1=NN2C(=N)/C(=C\c3cc(C)n(-c4cccc(C)c4)c3C)C(=O)N=C2S1	-9	-1	20%	0%	5%	-7%
Cc1ccc(C)n1-c1ccc(C(=O)Nc2ccccc2F)cc1	102*	57*	3%	-2%	-30%	8%
COc1ccc(OC)c(/C=N/OC(=O)Nc2ccc(Cl)cc2)c1	11	4	-2%	-11%	-39%	5%
CC(=O)c1cccc(NC(=O)CCOc2ccccc2)c1	51*	25*	-2%	-1%	-19%	2%
CCc1ccc(C(=O)COC(=O)C(CCSC)NC(=O)c2ccccc2)cc1 (centres undefined)	+	22*	-4%	8%	-29%	5%
Cc1occc1C(=O)NNC(=S)Nc1ccccc1	77*	35*	25%	-3%	-11%	1%
COc1ccc(NC(C)C(=O)Nc2ccc(C(C)(C)C)cc2)cc1Cl (centres undefined)	38	20*	?	-16%	-20%	2%
CC12CCC(C(=O)N(CSC(=S)N/N=C\c3ccccc3Cl)C1=O)C2(C)C (centres undefined)	1	0	33%	?	-33%	-3%
Cc1occc1-c1nnc(SCC(=O)c2ccc(F)cc2)o1	147*	37*	17%	-1%	-24%	1%
Cc1nc2ccccn2c(=O)c1NC(=O)c1ccco1	.	.	5%	.	.	.
SMILES	Shiga toxin inh	CHX counter	AMA1 RON2 block	SARS PLpro yeast	AmpC no deterg	AmpC inh detg
Cn1nccc1C(=O)NC1CCCc2c1cnn2-c1cc(F)cc(F)c1 (centres undefined)	54*	32*	0%	1%	24%	-1%
COc1cc(Cl)c(CNC[C@H]2O[C@@H](n3cnc4c(N)ncnc43)[C@H](O)[C@@H]2O)c(Cl)c1O	.	.	7%	16%	-28%	.
Cc1ccc(Nc2cc(-n3nc(C)cc3C)ncn2)c(C)c1	24	-2	-6%	-1%	-19%	-8%
Cc1ccc(S(=O)(=O)N2CCCCC2)cc1NS(=O)(=O)c1ccc(Cl)c(C(=O)O)c1	.	.	7%	-3%	-11%	-21%
COc1cccc(NC(=O)c2nn(C)c(C(=O)Nc3cccc(OC)c3)c2[N+](=O)[O-])c1	18	-2	0%	0%	-40%	-7%
O=C1CCC/C(=N/Nc2ccc(Cl)cc2)C1	67*	29*	23%	-1%	-17%[11.4 µM]	-5%
CC(C)Oc1ccc(CNC(=O)Cc2ccc(NC(=O)N3CCSc4ncccc43)cc2)cc1	.	.	.	.	.	19%
Cc1cccc(NC(=O)CN(C)S(=O)(=O)c2cccc3cccnc23)c1	-7	-5	102%	4%	-38%	-19%
CC(C)OCCCN1CN(S(=O)(=O)c2cccs2)c2nc3ccccc3nc21	44	14*	1%	-2%	24%	4%
COc1cccc(NC(=O)c2sc3nc(C)c(C(=O)Nc4ccc(C)cc4C)c(-c4ccc(C)o4)c3c2N)c1	.	.	.	.	.	-6%
CN(Cc1cccs1)C(=O)c1ccc(S(=O)(=O)NCc2ccco2)cc1	26	27*	-2%	0%	-13%	-7%
Cn1ncc(Cl)c1C(=O)N/N=C/c1cccc(OC2CSC2)c1	-2	13	10%	1%	-6%	5%
O=C(CCNC(=O)c1ccc([N+](=O)[O-])cc1)Nc1nccs1	-5	-3	0%	0%	-8%	-2%
Cc1cnc(NC(=O)C2(c3ccccc3)CC2)s1	74*	20*	13%	5%	-29%	2%
CN1CCc2c(sc3c2C(=O)NC(c2ccc(OC(=O)c4ccc(C(C)(C)C)cc4)cc2)N3)C1 (centres undefined)	.	.	.	.	.	3%
COC(=O)c1c(-c2cccs2)csc1NC(=O)c1cccnc1	60*	37*	30%	-12%	91%	-9%
CC(C)n1c(/C=C/c2ccccc2)nc2ccccc21	79*	30*	69%	-25%	-12%	0%
COc1cc2c(cc1NC(=O)Nc1ccccc1)oc1ccccc12	20	1	-6%	-10%	-23%	-5%
Cc1cccc(N(Cc2ccccc2)C(=O)CN2C(=O)NC3(CCCCC3C)C2=O)c1 (centres undefined)	.	.	2%	1%	58%	-2%
Cc1cc(N)n(-c2nc(-c3cccnc3)nc3ccccc23)n1	64*	33*	-2%	1%	1%	-3%
O=c1[nH]c2ccccc2nc1/C=C(\O)C(F)F	31	6	6%	-10%	-50%	8%
CCc1cccc(C)c1NC(=O)c1ccccc1	17	-1	-5%	4%	-22%	6%
